Laboratory results taken from PubChem BioAssay.
The source made the active and inactive calls.

Legend:
[1] = E. coli DRC41 culture turbidity changes, primary screen, E. coli filamentation inducer project, strain DRC41, OD650, 48 h (AID 1152);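 also: E. coli MC1000 strain DRC41 lacking acrAB efflux pump and sulA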; conditions: E. coli DRC41 (acrAB sulA), higher = more signal, called active from +8 up or from −8 down
[2] = small-molecule binders of probe aLefty1, primary screen, biochemical, small-molecule microarray, 635/667 nm fluorescence (AID 1153); conditions: higher = more signal;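 also: score merges spot fluorescence with signal-to-noise ratio from the scanned slide images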
[3] = PSAC antagonists in infected red cells, primary screen, cell-based, P. falciparum Indochina, OD700, 1 h (AID 1154); conditions: P. falciparum Indochina infected RBC osmotic lysis, higher = more signal, called active from +8 up or from −8 down
[4] = PSAC antagonists in infected red cells, primary screen, cell-based, P. falciparum Indochina, OD700, 2 h (AID 1155);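 also: lysis reports solute entry through the parasite surface anion channel PSAC; channel blockers reduce lysis of infected cells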; conditions: P. falciparum Indochina infected erythrocytes, osmotic lysis OD700; higher = more signal, called active from +8 up or from −8 down
[5] = osmotic lysis modulators in infected erythrocytes, primary screen, PSAC antagonist project, cell-based, P. falciparum Indochina, OD700, 3 h (AID 1156); conditions: higher = more signal, called active from +8 up or from −8 down
[6] = PSAC antagonists in infected red cells, primary screen, cell-based, P. falciparum Indochina, OD700, 18 h (AID 1157); conditions: P. falciparum Indochina infected erythrocytes, osmotic lysis OD700, 18 h; higher = more signal, called active from +8 up or from −8 down
[7] = modulators of S6 phosphorylation in cells, primary screen, cell-based, A549, cytoblot, luminescence, serum-stimulated (AID 1158); conditions: A549 phospho-S6 cytoblot, 5 h, higher = more signal;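 also: serum-stimulated A549 lung adenocarcinoma cells; signal is phosphorylated S6 detected by cytoblot immunostaining with HRP secondary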
[8] = biological target: NADPH oxidase 2 (Homo sapiens) (UniProt P04839); experiment: NOX2-dependent H2O2 signal modulators, primary screen, NOX inhibitor project, cell-based, HEK293-NOX2, PMA-stimulated, Amplex Red fluorescence (AID 1159); conditions: 45 min, higher = more signal, called active from +8 up or from −8 down; also: test concentration not given here
[9] = biological target: NADPH oxidase 4 (Homo sapiens) (UniProt Q9NPH5); experiment: NOX4-dependent H2O2 signal modulators, primary screen, NOX inhibitor project, cell-based, HEK293-NOX4, tetracycline-induced, Amplex Red fluorescence (AID 1160); conditions: 45 min, higher = more signal, called active from +8 up or from −8 down
[10] = biological target: NADPH oxidase 5 (Homo sapiens) (UniProt Q96PH1); experiment: NOX5-dependent H2O2 signal modulators, primary screen, NOX inhibitor project, cell-based, HEK293-NOX5, Amplex Red fluorescence (AID 1161); conditions: HEK293-NOX5, ionomycin, 45 min, higher = more signal
[11] = A549 cell viability effects, profiling panel, calcein-AM fluorescence, 48 h, basal (AID 1162); conditions: higher = more signal; also: test concentration not given here
[12] = adipocyte viability effects, profiling panel, cell-based, 3T3-L1 adipocytes, calcein-AM fluorescence, 48 h, basal (AID 1163); conditions: 3T3-L1 adipocytes viability, higher = more signal; also: test concentration not given here
[13] = HepG2 cell viability effects, profiling panel, calcein-AM fluorescence, 48 h, basal (AID 1164); conditions: higher = more signal; also: test concentration not given here
[14] = MM1S cell viability effects, profiling panel, calcein-AM fluorescence, 48 h, basal (AID 1165); conditions: higher = more signal;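 also: viability of MM1S multiple myeloma cells under basal unstimulated conditions; test concentration not given here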
[15] = basal RPMI8226 viability, no added stimulus, profiling panel, cell-based, calcein-AM fluorescence, 48 h, PK04 Diversity Set (AID 1166); conditions: RPMI8226 myeloma viability, higher = more signal;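 also: cells grown under basal conditions without added stimulus; test concentration not given here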
[16] = basal HepG2 mitochondrial membrane potential changes, profiling panel, cell-based, JC-1 fluorescence, 24 h, 100 nL compound (AID 1167); conditions: higher = more signal; also: test concentration not given here
[17] = basal 3T3-L1 adipocyte mitochondrial potential changes, profiling panel, cell-based, JC-1 fluorescence, 3T3-L1 adipocytes, 24 h, 100 nL compound (AID 1168); conditions: JC-1 mitochondrial fluorescence, higher = more signal, called active from +8 up or from −8 down; also: test concentration not given here
[18] = basal RPMI8226 mitochondrial membrane potential changes, profiling panel, cell-based, JC-1 fluorescence, 24 h, 100 nL compound (AID 1169); conditions: RPMI8226 myeloma, JC-1 mitochondrial potential fluorescence, higher = more signal; also: test concentration not given here
[19] = basal MM1S mitochondrial membrane potential changes, profiling panel, cell-based, JC-1 fluorescence, 24 h, 100 nL compound (AID 1170); conditions: higher = more signal; also: test concentration not given here
[20] = A549 lung cancer cell viability effects, profiling panel, resazurin fluorescence, 24 h, PK04 Diversity Set (AID 1171); conditions: higher = more signal, called active from +8 up or from −8 down; also: test concentration not given here

Chain of NADPH oxidase 2 (Homo sapiens) (P04839 whole entry, looked up): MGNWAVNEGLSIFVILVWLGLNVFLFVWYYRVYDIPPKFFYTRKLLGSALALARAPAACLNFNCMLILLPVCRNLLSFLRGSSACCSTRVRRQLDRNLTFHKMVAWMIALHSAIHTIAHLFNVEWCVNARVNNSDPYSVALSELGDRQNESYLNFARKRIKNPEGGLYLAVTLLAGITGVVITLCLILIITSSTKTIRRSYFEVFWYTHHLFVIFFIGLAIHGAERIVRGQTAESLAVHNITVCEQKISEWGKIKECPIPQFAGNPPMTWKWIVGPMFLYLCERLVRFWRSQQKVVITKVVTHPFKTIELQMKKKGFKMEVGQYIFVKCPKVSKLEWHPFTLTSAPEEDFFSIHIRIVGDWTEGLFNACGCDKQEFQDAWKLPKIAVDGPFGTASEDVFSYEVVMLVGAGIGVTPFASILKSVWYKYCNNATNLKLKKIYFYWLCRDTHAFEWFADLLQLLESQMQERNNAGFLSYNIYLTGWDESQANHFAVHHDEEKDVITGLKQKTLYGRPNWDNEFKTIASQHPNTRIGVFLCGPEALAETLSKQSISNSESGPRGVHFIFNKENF
Chain of NADPH oxidase 4 (Homo sapiens) (Q9NPH5 whole entry, looked up): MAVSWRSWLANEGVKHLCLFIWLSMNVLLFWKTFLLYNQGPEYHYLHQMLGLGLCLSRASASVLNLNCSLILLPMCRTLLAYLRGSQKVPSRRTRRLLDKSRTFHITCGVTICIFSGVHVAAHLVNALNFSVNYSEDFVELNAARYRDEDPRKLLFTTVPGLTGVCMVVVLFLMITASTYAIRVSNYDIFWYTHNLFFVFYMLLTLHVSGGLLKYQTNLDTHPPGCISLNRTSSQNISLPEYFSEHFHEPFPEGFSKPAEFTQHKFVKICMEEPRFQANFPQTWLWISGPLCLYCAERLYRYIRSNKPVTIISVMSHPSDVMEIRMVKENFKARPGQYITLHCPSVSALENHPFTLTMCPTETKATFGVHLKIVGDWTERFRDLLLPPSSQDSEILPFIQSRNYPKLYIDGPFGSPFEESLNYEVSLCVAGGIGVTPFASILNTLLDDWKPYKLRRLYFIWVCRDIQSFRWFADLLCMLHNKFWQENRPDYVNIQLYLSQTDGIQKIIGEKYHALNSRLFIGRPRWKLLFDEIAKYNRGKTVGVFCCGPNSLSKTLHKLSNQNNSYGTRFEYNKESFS
Chain of NADPH oxidase 5 (Homo sapiens) (Q96PH1 whole entry, looked up): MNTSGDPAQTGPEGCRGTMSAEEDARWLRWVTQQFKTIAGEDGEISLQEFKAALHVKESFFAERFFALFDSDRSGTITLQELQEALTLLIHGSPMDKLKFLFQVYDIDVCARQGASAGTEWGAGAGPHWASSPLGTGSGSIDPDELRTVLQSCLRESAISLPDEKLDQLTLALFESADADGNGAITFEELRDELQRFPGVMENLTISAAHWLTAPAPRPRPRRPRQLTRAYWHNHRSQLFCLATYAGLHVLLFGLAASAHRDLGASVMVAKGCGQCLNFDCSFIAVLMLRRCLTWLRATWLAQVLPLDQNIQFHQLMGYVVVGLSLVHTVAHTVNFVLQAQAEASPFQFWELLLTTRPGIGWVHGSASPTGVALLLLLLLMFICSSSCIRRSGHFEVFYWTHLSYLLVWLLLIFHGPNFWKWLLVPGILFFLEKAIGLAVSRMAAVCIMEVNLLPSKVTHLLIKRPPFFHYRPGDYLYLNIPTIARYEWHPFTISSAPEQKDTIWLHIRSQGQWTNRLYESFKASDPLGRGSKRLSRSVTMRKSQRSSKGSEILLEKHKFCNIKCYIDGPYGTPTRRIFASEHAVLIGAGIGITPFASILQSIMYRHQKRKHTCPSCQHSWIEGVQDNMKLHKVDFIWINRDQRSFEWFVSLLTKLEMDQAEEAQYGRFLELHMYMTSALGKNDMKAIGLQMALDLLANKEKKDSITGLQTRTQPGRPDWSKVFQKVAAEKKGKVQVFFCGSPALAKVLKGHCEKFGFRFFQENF

Row | SMILES | z-score [1] | composite z-score [2] | z-score [3] | z-score [4] | z-score [5] | z-score [6] | z-score [7] | z-score [8] | z-score [9] | z-score [10] | z-score [11] | z-score [12] | z-score [13] | z-score [14] | z-score [15] | z-score [16] | z-score [17] | z-score [18] | z-score [19] | z-score [20]
1 | CCN1C(=O)[C@H]2[C@H]3[C@H](O)[C@H](O)CC(=NOCc4ccccc4)[C@H]3CC[C@H]2C1=O | -0.255 (inactive) | -0.276 | 1.78 (inactive) | 0.012 (inactive) | -0.824 (inactive) | 0.0113 (inactive) | 0.9 | -0.145 (inactive) | 0.32 (inactive) | -0.385 | -0.803 | -0.0387 | -0.228 | -0.463 | -0.644 | -1.13 | -1.37 (inactive) | 0.462 | 0.515 | -0.0275 (inactive)
2 | C=CC[C@@H]1C=C[C@H](ON=C(C)CCN2CCc3nc(CC)c(CC)cc3C2)[C@@H](CO)O1 | 0.31 (inactive) | 0.288 | 2.65 (inactive) | 0.37 (inactive) | 0.412 (inactive) | 0.294 (inactive) | -1.15 | -1.24 (inactive) | 0.492 (inactive) | 1.82 | 1.36 | 1.06 | -1.47 | -0.727 | 0.121 | 3.09 | -1.31 (inactive) | 0.0868 | -0.587 | 0.097 (inactive)
3 | COC(=O)[C@H]1COC(c2ccc(OCCCO)cc2)=N1 | -0.13 (inactive) | 0.245 | 22.4 (active) | 5.33 (inactive) | 0.0031 (inactive) | 0.642 (inactive) | -0.0797 | -0.257 (inactive) | 0.172 (inactive) | -0.663 | -0.283 | 0.568 | -0.344 | 0.0072 | -0.231 | -0.371 | 0.203 (inactive) | -0.16 | 1.23 | 0.0759 (inactive)
4 | Cc1ccc(C2CC=C(C(=O)O)CN2S(=O)(=O)c2ccc(C)cc2)cc1 (stereo not given) | -1.29 (inactive) | -0.0294 | 1.26 (inactive) | 0.838 (inactive) | 0.927 (inactive) | 0.98 (inactive) | -0.51 | -0.446 (inactive) | -1.44 (inactive) | 0.321 | -0.789 | 0.171 | -1.04 | -1.07 | -1.65 | -0.0791 | -0.516 (inactive) | -0.187 | -0.296 | -0.716 (inactive)
5 | CO[C@@H]1COC(=O)CCC[C@@H](C)[C@H](OC)COC(=O)[C@H](Cc2ccccc2)NC(=O)CC=C[C@H]1C | 0.585 (inactive) | -0.235 | 1.99 (inactive) | 1.07 (inactive) | 1.21 (inactive) | 0.368 (inactive) | 1.02 | 0.0908 (inactive) | -0.255 (inactive) | -0.444 | 0.0498 | 0.134 | -0.829 | 0.355 | -1.25 | 2.07 | -1.18 (inactive) | 0.256 | -0.479 | 0.451 (inactive)
6 | COc1ccc(-c2nc3c(c4c2C[C@H](C)OC4)CN(CCC(C)C)CC3)cc1 | 0.498 (inactive) | 0.0687 | 1.78 (inactive) | 0.673 (inactive) | 0.511 (inactive) | 0.123 (inactive) | -0.0895 | -0.112 (inactive) | 0.239 (inactive) | 0.684 | 0.537 | -0.49 | 0.443 | 0.508 | -0.234 | 1.7 | -0.613 (inactive) | 0.0911 | -0.685 | -0.0598 (inactive)
7 | [N-]=[N+]=Nc1ccccc1C[C@@]1(C(N)=O)N=C(c2ccc(OCCCO)cc2)O[C@@H]1c1ccccc1 | -0.307 (inactive) | 0.506 | 27.3 (active) | 22.4 (active) | 2.73 (inactive) | 2.47 (inactive) | 1.4 | -2.2 (inactive) | 0.249 (inactive) | -1.75 | -0.391 | 1.73 | -0.515 | -2.86 | -2.94 | 0.57 | -0.433 (inactive) | -0.778 | -0.988 | -0.732 (inactive)
8 | CC(C)[C@H](NC(=O)OC(C)(C)C)[C@@H](O)CC(=O)OC(C)(C)C | -0.703 (inactive) | -0.0197 | 0.775 (inactive) | 0.269 (inactive) | 0.835 (inactive) | 0.128 (inactive) | 0.242 | 1.33 (inactive) | -1.02 (inactive) | 1.04 | 0.403 | 1.24 | 0.026 | 0.793 | -0.229 | 0.251 | -0.689 (inactive) | 0.62 | 1.06 | -1.54 (inactive)
9 | COCCOC(=O)N1C(=O)[C@@]2(c3cc(C#CC4(O)CCCCCC4)ccc31)[C@H](c1ccc(OCCO)cc1)N1[C@H](c3ccccc3)[C@H](c3ccccc3)OC(=O)[C@H]1[C@@H]2C(=O)NC[C@H](O)c1ccccc1 | 1.02 (inactive) | 0.43 | 2.18 (inactive) | 0.524 (inactive) | 0.735 (inactive) | -0.494 (inactive) | 1.47 | 1.79 (inactive) | 0.858 (inactive) | -1.31 | 0.358 | 1.62 | -0.063 | -1.25 | -1.84 | -1.67 | 0.0493 (inactive) | -0.924 | -1.47 | 0.702 (inactive)
